Assay outcomes as filed in PubChem.
Rows were chosen to be rich in hits. Some 3.5% of all compounds tested hit in one or more screens of this group.
FBW7 activator: FBW7 E3 ligase activators, primary screen, biochemical, AlphaScreen, human; normalized activity (activation), % at 26.1 µM; F-box/WD repeat-containing protein 7 (Homo sapiens), Q969H0; AlphaScreen FBW7–phospho-cyclin E peptide binding, activator screen; actives 0.13% (n = 650,000); in the data active = normalized activity above about 1.9%;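 note: purified mutant Fbw7 with reduced substrate affinity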
Target sequence (Q969H0 whole entry, looked up): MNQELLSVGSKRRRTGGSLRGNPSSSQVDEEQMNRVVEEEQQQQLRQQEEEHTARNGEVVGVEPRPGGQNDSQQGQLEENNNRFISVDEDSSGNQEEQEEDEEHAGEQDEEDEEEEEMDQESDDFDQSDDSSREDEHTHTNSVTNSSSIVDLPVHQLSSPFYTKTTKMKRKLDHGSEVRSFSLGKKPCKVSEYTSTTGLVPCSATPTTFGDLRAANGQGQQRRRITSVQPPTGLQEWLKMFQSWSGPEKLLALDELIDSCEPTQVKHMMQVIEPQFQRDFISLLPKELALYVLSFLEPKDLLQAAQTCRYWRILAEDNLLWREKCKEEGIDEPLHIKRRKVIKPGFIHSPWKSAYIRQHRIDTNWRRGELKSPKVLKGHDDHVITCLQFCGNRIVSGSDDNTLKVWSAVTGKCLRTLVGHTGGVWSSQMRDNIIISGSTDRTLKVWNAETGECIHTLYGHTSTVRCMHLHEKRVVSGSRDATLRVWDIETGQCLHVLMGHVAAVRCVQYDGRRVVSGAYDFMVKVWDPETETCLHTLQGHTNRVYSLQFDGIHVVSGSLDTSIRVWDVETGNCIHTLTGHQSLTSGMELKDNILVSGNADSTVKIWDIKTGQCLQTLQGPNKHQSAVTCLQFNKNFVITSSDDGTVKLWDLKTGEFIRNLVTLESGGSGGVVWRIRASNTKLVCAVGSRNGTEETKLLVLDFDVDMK
TEAD-YAP block: TEAD-YAP interaction inhibition, primary screen, TEAD-YAP interaction inhibitor project, luminescence, HEK-TIYL cells; TEAD-Gal4/YAP UAS-luciferase luminescence; inhibition, % at 9.12 µM; actives 1.4% (n = 640,000); AID 1259422, 2018; in the data active = inhibition above about 32%
GPR151 ag: activators of human GPR151, primary screen, cell-based, PathHunter beta-arrestin, luminescence. G-protein coupled receptor 151 (Homo sapiens), Q8TDV0. PathHunter beta-arrestin GPR151 cells. activation, % at 11.2 µM. actives 1% (n = 650,000). AID 1508602, 2020; in the data active = activation above about 4.9%
MITF primary: MITF inhibitors, primary screen, biochemical, AlphaScreen, human; Microphthalmia-associated transcription factor (Homo sapiens), O75030; inhibition, % at 2.6 µM; AlphaScreen MITF homodimerization, bead proximity signal; actives 0.91% (n = 650,000); AID 1259374, 2018; in the data active = inhibition above about 50%
Of the large screens only hits and unclear results are named; the others gave an inactive call.

C=CCOc1c(Br)cc(/C=C2/NC(=O)NC2=O)cc1OCC	none
O=C(CNc1cccc2ccccc12)N/N=C/c1ccccc1O	none
COc1cc(Nc2nc(NCCN3CCOCC3)c3ncn(-c4ccsc4)c3n2)cc(OC)c1OC	TEAD-YAP block 49
Cc1cc(NC(c2cccc(Br)c2)c2ccc3cccnc3c2O)no1 (configuration not stated)	TEAD-YAP block 84
Cc1ccc(C(C)C)c(OCC(=O)N(Cc2ccccc2O)c2c(C(C)C)cccc2C(C)C)c1	none
CN(c1ccccc1)c1ccc(/C=C/[N+](=O)[O-])cc1	TEAD-YAP block 34
CC(C)(C)c1ccc(/C=N\NC(=O)c2ccccn2)cc1	TEAD-YAP block 35
Cc1ccsc1C(=O)Nc1nc2ccc(S(C)(=O)=O)cc2s1	TEAD-YAP block 62
c1ccc2cc(CN3CCOCC3)ccc2c1	none
Nc1c(C(=O)Nc2ccc(F)cc2)sc2nc(-c3ccc4c(c3)OCO4)ccc12	none
NS(=O)(=O)c1ccc(Nc2nccc(-c3cccc(Cl)c3Cl)n2)cc1	FBW7 activator 24
O=S(=O)(NC1CCCC1)c1cccc(-c2nnc(-c3ccccc3)o2)c1	TEAD-YAP block 32.6
COC(=O)C(C)N1C(=O)S/C(=C/c2cc(C)n(-c3ccccn3)c2C)C1=O (configuration not stated)	TEAD-YAP block 43
Oc1c(CN2CCN(c3cccc(C(F)(F)F)c3)CC2)cc(COCc2ccccc2)c2cccnc12	none
COCCNCCCCOc1cc(C(C)C)ccc1C	none
O=c1c2sc(=S)n(Cc3ccccc3)c2nc(SCc2cccc([N+](=O)[O-])c2)n1-c1cccc(Cl)c1	none
COc1ccc(C(=O)Nc2ccccc2C(=O)NCCCC(=O)O)cc1	FBW7 activator 2.0
CCCS(=O)(=O)Nc1ccc2c(c1)N(C(=O)COC)CCC2	none
Cc1ccc([N+](=O)[O-])c(OCCCN2CCOCC2)c1	none
CCCCc1ccc(C(=O)Oc2ccc(-c3ccc(CCC)cn3)cc2)cc1	TEAD-YAP block 70
CCOc1ccc(N(/C=C2\Sc3ccccc3C2=O)C(=O)c2cccc(Cl)c2)cc1	TEAD-YAP block 45
O=C(N/N=C/c1cc([N+](=O)[O-])ccc1O)c1ccccc1[N+](=O)[O-]	MITF primary 69
c1ccc(N=C2NN=C(c3ccccc3)CS2)cc1	none
CC(=O)Nc1ccc(NC(=O)COc2ccc(Br)cc2Cl)cc1	none
O=C(Nc1ccncc1)c1ccc(C(=O)Nc2ccncc2)cc1	none
COCCCNC(=O)/C(C#N)=C/c1cn(Cc2cccc(F)c2)c2ccccc12	TEAD-YAP block 34.6
Nc1nc(-c2cccnc2)nn1C(=O)c1ccc(Cl)cc1	none
COc1ccc(CN2CCC3(CCC(CNC(C)=O)O3)CC2)cc1C (configuration not stated)	none
Clc1ccc(-c2csc(=Nc3cc(Cl)ccc3Cl)n2-c2ccccc2)cc1	none
COc1ccc(-n2c(/C=C/N(C)C)c([N+](=O)[O-])c3ccc(O)c(CN(C)C)c32)cc1	TEAD-YAP block 37.6
Nc1ncc(Cc2ccc(Br)cc2)s1	none
CN1CCN(Cc2c(O)ccc3c(=O)c(Oc4ccc(C(C)(C)C)cc4)c(C(F)(F)F)oc23)CC1	TEAD-YAP block 34
CCOC(=O)C1=CN(c2ccc(OCC)cc2)C=C(C(=O)OCC)C1c1ccc(Cl)c(Cl)c1	none
CN(C)CCCN(CCCN(C)C)Cc1ccc(Cl)cc1	none
COc1ccc(/C=N\Nc2cc(C)nc(-c3ccccc3O)n2)c(OC)c1	none
CN(C)CCN(Cc1ccccc1)C1CCN(Cc2ccncc2)CC1	none
CCCNc1ccnc2c(-c3cccc(N(C)C)c3)cnn12	TEAD-YAP block 32
Cc1ccc(C)n1-c1ccc(C(=O)NCC(=O)O)cc1	MITF primary 66.2
Clc1cccc(Nc2nc3nonc3nc2N2CCOCC2)c1	TEAD-YAP block 57
COc1ccc(OC)c(NC2=CC(=O)CC(c3ccccc3)C2)c1 (configuration not stated)	TEAD-YAP block 55
CC(C)C(=O)Nc1cccc(C(=O)NC2CCCCCC2)c1	none
O=C(/C=C/c1ccc(Br)o1)Nc1ccccc1Cl	none
CCOC(=O)CSc1nc2ccccc2[nH]1	none
COc1ccc(/C=C(\C#N)c2ccccc2)c(OC)c1	TEAD-YAP block 32
COc1ccc(OC)c(/C=C2/NC(=O)N(Cc3ccc(Br)cc3)C2=O)c1	none
Cc1nc(SCC(=O)Nc2cc(C)on2)c2c(-c3cccs3)csc2n1	none
CC1=NN(C(N)=S)C(=O)C1N=Nc1ccc(S(=O)(=O)O)cc1 (configuration not stated)	none
S=C(NCc1ccccc1)N/N=C/c1ccccn1	TEAD-YAP block 89, MITF primary 52
CCOc1ccc(Nc2nc(Nc3ccc(NC(C)=O)cc3)nc(C)c2[N+](=O)[O-])cc1	TEAD-YAP block 44
CCN1C(=O)c2cccc3c(NS(=O)(=O)c4ccc(C)cc4)ccc1c23	none
CCC1S/C(=N/N=C(\C)c2ccc(Br)cc2)NC1=O (configuration not stated)	none
Nc1nonc1C(=O)N/N=C/c1ccccc1O	MITF primary 62.6
CCCCC(=O)OCCN1C(=O)c2cccc3c(N4CCOCC4)ccc(c23)C1=O	FBW7 activator 3.4
COc1cccc(C2N(c3ccccc3)N=C(C(C)=O)N2c2ccc(C)c(C)c2)c1OCc1ccccc1 (configuration not stated)	TEAD-YAP block 54
c1ccc(-c2cc(NCCCN3CCOCC3)nc(-c3ccccn3)n2)nc1	TEAD-YAP block 64, MITF primary 117
CC1CC(C)C[N+](=C2C=C(N3CCCC3)CC(C)(C)C2)C1 (configuration not stated)	TEAD-YAP block 77
CN1C(=O)C(=Cc2ccc(I)o2)C(=O)N(C)C1=S	MITF primary 80.6
O=C(Nc1ccc2[nH]ncc2c1)c1ccc(NCCc2ccccc2)nc1	none
Cc1ccc(-c2c3cc(O)c(=O)cc-3oc3cc(O)c(O)cc23)cc1	MITF primary 102.2
CC(=O)Nc1ccccc1OCC(=O)c1cc(C)n(CCc2ccc(F)cc2)c1C	TEAD-YAP block 61
CC(C)C[C@H]1C(=O)N2CCN(C(=O)c3ccc(OC(F)(F)F)cc3)C[C@@H]2C(=O)N1C	none
O=[N+]([O-])c1ccc(N2N=C(c3ccccc3)CC2c2ccccc2O)cc1 (configuration not stated)	FBW7 activator 3.5
O=C(CNc1cccc2ccccc12)N/N=C/c1cc(Br)ccc1O	TEAD-YAP block 34
O=C(Cn1cncn1)N/N=C/c1cc(Br)ccc1O	MITF primary 57
O=C(NCC1Cc2c(ccc3cc(-c4ncccn4)ccc23)O1)c1ccccn1 (configuration not stated)	none
CCOC(=O)CC(NC(=O)Cc1ccccc1)c1ccccc1Cl (configuration not stated)	none
